Measured values: PubChem BioAssay (NCI)
This is part of a sample that, as a whole, favours compounds with a hit. Of some 83,000 tested, about 20% had one in any assay.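 Negative percent growth values reflect cell death: -40 means 40% of the cells present at the start died, and -100 means all died.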 Calls of active or inactive are those of the source. The calls were made as follows: active = growth percent below 10; inactive = the rest.

Tests used:
Experiment in all cases: NCI-60 one-dose screen, 48 h (100 = growth as untreated, 0 = no growth, -100 = all killed)
SK-MEL-2 melanoma = conditions: 10 µM unless noted
SN12C renal = conditions: 10 µM unless noted
UO-31 renal = conditions: 10 µM unless noted
TK-10 renal = conditions: 10 µM unless noted
ACHN renal = conditions: 10 µM unless noted
CAKI-1 renal = conditions: 10 µM unless noted
A498 renal = conditions: 10 µM unless noted
CCRF-CEM leukemia = conditions: 10 µM unless noted
MOLT-4 leukemia = conditions: 10 µM unless noted
SR leukemia = conditions: 10 µM unless noted
OVCAR-8 ovarian = conditions: 10 µM unless noted
OVCAR-5 ovarian = conditions: 10 µM unless noted
OVCAR-4 ovarian = conditions: 10 µM unless noted
SK-OV-3 ovarian = conditions: 10 µM
IGROV1 ovarian = conditions: 10 µM unless noted
OVCAR-3 ovarian = conditions: 10 µM unless noted
HS 578T breast = conditions: 10 µM unless noted
NCI/ADR-RES ovarian = conditions: 10 µM unless noted
RPMI-8226 leukemia = conditions: 10 µM

Measured: growth

CCOC(=O)c1sc(NC(=O)CN2CCC(Cc3ccccc3)CC2)nc1C
inactive: SK-MEL-2 melanoma 133% | SN12C renal 106% | UO-31 renal 80.4% | TK-10 renal 106% | ACHN renal 107% | CAKI-1 renal 99.4% | A498 renal 100% | CCRF-CEM leukemia 94.1% | MOLT-4 leukemia 84.3% | SR leukemia 83.7% | OVCAR-8 ovarian 110% | OVCAR-5 ovarian 103% | OVCAR-4 ovarian 98.6% | SK-OV-3 ovarian 102% | IGROV1 ovarian 87.6% | OVCAR-3 ovarian 108% | HS 578T breast 83.4% | NCI/ADR-RES ovarian 94.1%

CCOC(=O)c1cc2c(n(C)c1=O)-c1cnn(-c3ccc(OC)cc3)c1CC2
inactive: SK-MEL-2 melanoma 105% | SN12C renal 99.8% | UO-31 renal 77.5% | TK-10 renal 130% | ACHN renal 81.4% | CAKI-1 renal 89.8% | A498 renal 87% | CCRF-CEM leukemia 89.5% | MOLT-4 leukemia 94.2% | SR leukemia 87.2% | RPMI-8226 leukemia 89.1% | OVCAR-8 ovarian 93.8% | OVCAR-5 ovarian 95.2% | OVCAR-4 ovarian 106% | SK-OV-3 ovarian 108% | IGROV1 ovarian 115% | OVCAR-3 ovarian 107% | HS 578T breast 119% | NCI/ADR-RES ovarian 114%

Cc1nc2cc(Nc3nc(N4CCCCC4)nc(N4CCOCC4)n3)ccc2n1Cc1ccccc1
active: UO-31 renal 1.61% | TK-10 renal -32.9% | ACHN renal -41.4% | OVCAR-4 ovarian -63.9% | OVCAR-3 ovarian -3.53%
inactive: SK-MEL-2 melanoma 19% | SN12C renal 52.2% | CAKI-1 renal 63.3% | A498 renal 38.8% | CCRF-CEM leukemia 62.2% | MOLT-4 leukemia 36.4% | SR leukemia 25.2% | RPMI-8226 leukemia 17.7% | OVCAR-8 ovarian 27.6% | OVCAR-5 ovarian 55.8% | SK-OV-3 ovarian 39.8% | IGROV1 ovarian 47% | HS 578T breast 34.6% | NCI/ADR-RES ovarian 27%

CCC(=O)Nc1nnc(Cc2ccc(OC)c(OC)c2)s1
active: SK-MEL-2 melanoma -6.77% | SN12C renal 2.77% | TK-10 renal -37.7% | ACHN renal 4.03% | CAKI-1 renal -33.6% | SR leukemia -18.1% | OVCAR-8 ovarian -32.6% | OVCAR-4 ovarian -69.7% | OVCAR-3 ovarian -45.3% | HS 578T breast -13%
inactive: UO-31 renal 19.6% | A498 renal 85.2% | CCRF-CEM leukemia 38.3% | MOLT-4 leukemia 48.9% | RPMI-8226 leukemia 15.6% | OVCAR-5 ovarian 85.9% | SK-OV-3 ovarian 24.7% | IGROV1 ovarian 30.1% | NCI/ADR-RES ovarian 81.3%

CCCCCCCCCCCCCCNc1nc(CO)ncc1-c1ccc(C(F)(F)F)cc1
inactive: SK-MEL-2 melanoma 94.6% | SN12C renal 102% | UO-31 renal 79.1% | TK-10 renal 98.9% | ACHN renal 102% | CAKI-1 renal 93.8% | A498 renal 86.4% | CCRF-CEM leukemia 93.6% | MOLT-4 leukemia 99.6% | SR leukemia 102% | OVCAR-8 ovarian 99.5% | OVCAR-5 ovarian 103% | OVCAR-4 ovarian 112% | SK-OV-3 ovarian 91.7% | IGROV1 ovarian 104% | OVCAR-3 ovarian 103% | HS 578T breast 93.2% | NCI/ADR-RES ovarian 100%

COc1ccc(-c2c3c(N)c4c(nc3nc3c2c(C)nn3-c2ccccc2)CCCCC4)cc1
inactive: SK-MEL-2 melanoma 83.3% | SN12C renal 93% | UO-31 renal 61.6% | TK-10 renal 74.8% | ACHN renal 77.9% | CAKI-1 renal 84.2% | A498 renal 87.9% | CCRF-CEM leukemia 48% | MOLT-4 leukemia 49.5% | SR leukemia 54.1% | OVCAR-8 ovarian 83.2% | OVCAR-5 ovarian 86.3% | OVCAR-4 ovarian 67.8% | SK-OV-3 ovarian 85.6% | IGROV1 ovarian 86.7% | OVCAR-3 ovarian 72.6% | HS 578T breast 101% | NCI/ADR-RES ovarian 86.9%

Cc1nn(-c2ccccc2)c2nc3nc4c(c(N)c3c(-c3ccc(Cl)cc3)c12)CCCC4
active: SR leukemia -15.3%
inactive: SK-MEL-2 melanoma 98.3% | SN12C renal 96.3% | UO-31 renal 84.4% | TK-10 renal 112% | ACHN renal 81.8% | CAKI-1 renal 90.5% | A498 renal 97.2% | CCRF-CEM leukemia 92.5% | MOLT-4 leukemia 97% | RPMI-8226 leukemia 93% | OVCAR-8 ovarian 92.6% | OVCAR-5 ovarian 96.3% | OVCAR-4 ovarian 109% | SK-OV-3 ovarian 101% | IGROV1 ovarian 104% | OVCAR-3 ovarian 114% | HS 578T breast 105% | NCI/ADR-RES ovarian 106%

CCCC1=NNC(=O)C1
inactive: SK-MEL-2 melanoma 106% | SN12C renal 101% | UO-31 renal 82.8% | TK-10 renal 97.2% | ACHN renal 103% | CAKI-1 renal 94.8% | A498 renal 109% | CCRF-CEM leukemia 100% | MOLT-4 leukemia 97.2% | SR leukemia 103% | RPMI-8226 leukemia 100% | OVCAR-8 ovarian 102% | OVCAR-5 ovarian 103% | OVCAR-4 ovarian 106% | SK-OV-3 ovarian 104% | IGROV1 ovarian 103% | OVCAR-3 ovarian 120% | HS 578T breast 110% | NCI/ADR-RES ovarian 115%

COc1cccc(-c2ccc3c(c2)C2CCN(Cc4ccccc4)C3C2)c1 (stereo not given)
inactive: SK-MEL-2 melanoma 61.5% | SN12C renal 90.4% | UO-31 renal 51.6% | TK-10 renal 92.4% | ACHN renal 93.2% | CAKI-1 renal 78.4% | A498 renal 65% | CCRF-CEM leukemia 63.8% | MOLT-4 leukemia 68.8% | SR leukemia 18.4% | OVCAR-8 ovarian 85% | OVCAR-5 ovarian 84.4% | OVCAR-4 ovarian 86.5% | SK-OV-3 ovarian 71.1% | IGROV1 ovarian 59.9% | OVCAR-3 ovarian 72.2% | HS 578T breast 90% | NCI/ADR-RES ovarian 68.8%

O/N=C/c1cccs1
inactive: SK-MEL-2 melanoma 116% | SN12C renal 106% | UO-31 renal 89.1% | TK-10 renal 118% | ACHN renal 97% | CAKI-1 renal 91.7% | A498 renal 102% | CCRF-CEM leukemia 101% | MOLT-4 leukemia 85.5% | SR leukemia 96.8% | RPMI-8226 leukemia 112% | OVCAR-8 ovarian 98.3% | OVCAR-5 ovarian 100% | OVCAR-4 ovarian 115% | SK-OV-3 ovarian 118% | IGROV1 ovarian 108% | OVCAR-3 ovarian 119% | HS 578T breast 116% | NCI/ADR-RES ovarian 121%

O=C1c2[nH]cc(CN[C@@H]3CCCN3)c2C(=O)c2c1c(O)c1ccccc1c2O
active: SK-MEL-2 melanoma -17.3% | SN12C renal -32% | UO-31 renal -31.1% | TK-10 renal -89.3% | ACHN renal -92.8% | CAKI-1 renal -18.4% | CCRF-CEM leukemia -85.6% | MOLT-4 leukemia -84.7% | SR leukemia -69.6% | RPMI-8226 leukemia -55.5% | OVCAR-8 ovarian -92% | OVCAR-5 ovarian -95% | SK-OV-3 ovarian -100% | IGROV1 ovarian -83% | OVCAR-3 ovarian -95.9% | HS 578T breast -50%
inactive: A498 renal 38.1% | NCI/ADR-RES ovarian 20.3%

COc1ccc(/C=C2\CN(Cc3cn(CCCNc4ccnc5cc(Cl)ccc45)nn3)C/C(=C\c3ccc(OC)cc3)C2=O)cc1
inactive: SK-MEL-2 melanoma 90.4% | SN12C renal 67% | UO-31 renal 54.7% | TK-10 renal 94.9% | ACHN renal 79.6% | CAKI-1 renal 92.6% | A498 renal 52.9% | MOLT-4 leukemia 32.2% | OVCAR-5 ovarian 120% | OVCAR-4 ovarian 55.1% | SK-OV-3 ovarian 70.7% | IGROV1 ovarian 65% | OVCAR-3 ovarian 68.7% | HS 578T breast 81.5% | NCI/ADR-RES ovarian 50.7%
active: CCRF-CEM leukemia 1.02% | SR leukemia -6.55% | OVCAR-8 ovarian 1.09%

CC(C)(C)CC(C)(C)N(CSc1ccc(Cl)cc1)CSc1ccc(Cl)cc1
inactive: SK-MEL-2 melanoma 74.4% | SN12C renal 16.6% | UO-31 renal 25.5% | TK-10 renal 76.5% | ACHN renal 63.8% | CAKI-1 renal 24.9% | OVCAR-8 ovarian 44.6% | OVCAR-5 ovarian 63.4% | SK-OV-3 ovarian 71% | OVCAR-3 ovarian 41.4% | HS 578T breast 66.6%
active: A498 renal -7.24% | CCRF-CEM leukemia -19.8% | MOLT-4 leukemia -34.5% | SR leukemia -32.7% | RPMI-8226 leukemia -25% | IGROV1 ovarian 2.44%

Cc1oc2c(c1C(=O)N1CC[C@@H](N)C1)C(=O)c1c(c(O)c3ccccc3c1O)C2=O
inactive: SK-MEL-2 melanoma 77.4% | SN12C renal 22% | TK-10 renal 57% | ACHN renal 14.8% | CAKI-1 renal 28.1% | A498 renal 61.5% | RPMI-8226 leukemia 12.4% | OVCAR-8 ovarian 12.9% | OVCAR-5 ovarian 85.3% | SK-OV-3 ovarian 35.3% | HS 578T breast 34.3%
active: UO-31 renal 4.23% | CCRF-CEM leukemia -3.65% | MOLT-4 leukemia 0.576% | SR leukemia 1.4% | OVCAR-3 ovarian 3.52% | NCI/ADR-RES ovarian 8.79%

Cc1nc2cc(Nc3nc(Nc4ccc(F)cc4)nc(-c4ccc(Cl)cc4)n3)ccc2n1Cc1ccccc1
active: CCRF-CEM leukemia 3.88% | MOLT-4 leukemia 0.841% | SR leukemia -19.4% | RPMI-8226 leukemia 0.193%
inactive: SK-MEL-2 melanoma 83.6% | SN12C renal 77.1% | UO-31 renal 44.5% | TK-10 renal 112% | ACHN renal 71.6% | CAKI-1 renal 90.4% | A498 renal 70.3% | OVCAR-8 ovarian 62.8% | OVCAR-5 ovarian 92.3% | OVCAR-4 ovarian 58.6% | SK-OV-3 ovarian 92.9% | IGROV1 ovarian 48.7% | OVCAR-3 ovarian 57.3% | HS 578T breast 75.4% | NCI/ADR-RES ovarian 59.1%

Cc1c(NCC(=O)Nc2nc3ccccc3[nH]2)c(=O)n(-c2ccccc2)n1C
inactive: SK-MEL-2 melanoma 104% | SN12C renal 99.4% | UO-31 renal 81.5% | TK-10 renal 117% | ACHN renal 97.3% | CAKI-1 renal 97.9% | A498 renal 74% | CCRF-CEM leukemia 93.3% | MOLT-4 leukemia 104% | SR leukemia 92.4% | OVCAR-8 ovarian 99.9% | OVCAR-5 ovarian 92.5% | OVCAR-4 ovarian 88.3% | SK-OV-3 ovarian 106% | IGROV1 ovarian 102% | OVCAR-3 ovarian 109% | HS 578T breast 101%

COc1ccc(-n2ncc3c2ccc2cc(S(=O)(=O)c4ccccc4)c(=O)n(C)c23)cc1
inactive: SK-MEL-2 melanoma 96.3% | SN12C renal 101% | UO-31 renal 94.4% | TK-10 renal 86.3% | ACHN renal 75.4% | CAKI-1 renal 89.3% | A498 renal 70.5% | CCRF-CEM leukemia 96.6% | MOLT-4 leukemia 103% | SR leukemia 86.1% | OVCAR-8 ovarian 65.4% | OVCAR-5 ovarian 98.4% | SK-OV-3 ovarian 83.5% | IGROV1 ovarian 109% | OVCAR-3 ovarian 91.1% | HS 578T breast 49.5% | NCI/ADR-RES ovarian 77.3%
active: OVCAR-4 ovarian 6.65%
